Source: PubChem
In the library only some 2.6% were active in any assay of this set; here they are far more common.
FH mod: Identification of activators of human fumarate hydratase by quantitative high-throughput screening; FH coupled MDH/diaphorase resazurin fluorescence, 15 min; Potency, µM (titrated, usually from 79.9 µM), without a hit: at the highest dose activity change, negative = inhibition, hits mostly inhibitors; hit rate 0.22% among 54,000; Fumarate hydratase, mitochondrial (Homo sapiens), P07954; AID 1347055, 2019; note: % is set by controls: 0 for no effect and ±100 for the full control effect; the screen sought activators but most active calls are inhibition curves; nearly all actives have a fitted effect of over 45% in size
HTT prom inh: Primary qHTS for Identification of Small Molecule Inhibitors of Huntingtin Promoter Activity; HEK293 HTT promoter firefly luciferase reporter, 24 h; Potency, µM (titrated, usually from 57.5 µM), without a hit: at the highest dose activity change, negative = inhibition, usual class: inhibitors; hit rate 0.93% among 48,000; note: nearly all actives have a fitted effect of over 50% in size
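Firefly luciferase readout (Dual-Glo, 10 min RT) after 24 h, 37 °C compound exposure (final up to 57.5 uM) of HEK293 reporter cells cultured 24 h beforehand; PTC124 at 50 uM final as control inhibitor; activity scaled vehicle 0%, zero RLU -100%.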
HTT-AS act: Primary qHTS for Identification of Small Molecule Activators of Huntingtin-Antisense Promoter Activity; HEK293 HTT-AS promoter firefly luciferase reporter, 24 h; response scale: percent change from vehicle, -100% = no light; Potency, µM (doses to about 57.5 µM), without a hit: top-dose activity change, positive = activation, usual class: activators; hit rate 0.24% among 48,000; AID 1508624, 2021; note: nearly all actives have a fitted effect of over 55% in size
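Firefly luciferase signal from promoter-reporter HEK293 cells was scaled between vehicle (0%) and zero RLU (-100%). Compounds were tested at final concentrations of up to 57.5 uM over 24 h at 37 degrees C. PTC124 at 50 uM final served as control inhibitor.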
NTMT1 inh: Primary qHTS for Inhibitors of N-terminal methyltransferase 1 (NTMT1): MTaseGlo Assay. N-terminal Xaa-Pro-Lys N-methyltransferase 1 (Homo sapiens), Q9BV86. NTMT1 MTase-Glo SAH luminescence, purified enzyme. Potency, µM (series often up to 114 µM), without a hit: at the highest dose activity change, negative = inhibition, hits mostly inhibitors. hit rate 2.5% among 59,000. AID 1645870, 2021;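 note: plate controls were DMSO vehicle for no effect and no enzyme for full effect; nearly all actives have a fitted effect of over 65% in size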
Target sequence (Q9BV86 whole entry, looked up): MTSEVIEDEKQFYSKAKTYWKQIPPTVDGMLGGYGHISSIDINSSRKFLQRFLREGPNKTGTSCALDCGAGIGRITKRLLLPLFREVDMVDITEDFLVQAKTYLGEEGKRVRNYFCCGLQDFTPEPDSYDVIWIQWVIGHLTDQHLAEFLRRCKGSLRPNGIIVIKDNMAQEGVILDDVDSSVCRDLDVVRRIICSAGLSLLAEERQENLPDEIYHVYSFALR
An asterisk follows results filed as active; i = inactive; ? = inconclusive; / = no result given; ! = repeats disagree; [ ] = remark or other dose. Calls come from the whole dose curve; as a rule, active = well fitted curve in the direction sought with a large enough effect; inconclusive = small, poorly fitted or top-dose-only effect, or another doubt; inactive = no such curve, though single readings can be large; an effect the other way counts as inactive or inconclusive. Potency is the fitted concentration of half-maximal effect.

SMILES	FH mod	HTT prom inh	HTT-AS act	NTMT1 inh
CCc1nnc2c(Nc3ccc(N(CC)CC)cc3C)nc3ccccc3n12	?	12%	-7%	89µM*
Cc1ccc(C(=O)Nc2ccc(S(=O)(=O)O)c3cc(S(=O)(=O)O)cc(S(=O)(=O)O)c23)cc1NC(=O)c1cccc(NC(=O)Nc2cccc(C(=O)Nc3cc(C(=O)Nc4ccc(S(=O)(=O)O)c5cc(S(=O)(=O)O)cc(S(=O)(=O)O)c45)ccc3C)c2)c1	14µM*	-3%	1%	34%[57.5 µM]
CCCCCCCCCCCCCCCCC(C(=O)O)C(O)(CC(=O)O)C(=O)O (configuration not stated)	?	12%	-11%	3.5µM*
Cc1cccc(NC(=O)c2c(C)cc(C)nc2SCC(=O)Nc2c(C)cc(C)cc2C)c1	-6%	-26%	-18%	-11%
Cc1ccccc1CNC(=O)c1ccc2[nH]c(C)c(C)c2c1	-4%	3%	-10%	79µM*
COc1cc(N2CCC(N3CCN(C)CC3)CC2)ccc1Nc1ncc(Cl)c(Nc2ccccc2S(=O)(=O)C(C)C)n1	?	?	-44%	25µM*!
COc1ccccc1CCNC(=O)C(=O)NCC(c1cccnc1)N1CCN(c2ccccc2)CC1 (configuration not stated)	-7%	13µM*	-44%	-3%
COC(=O)C1C(c2ccc(O)cc2)C(C(=O)O)C1c1ccc(O)cc1 (configuration not stated)	31%[53.3 µM]	/	/	15%[29.8 µM]
COc1cc(-c2nc3cnccn3c2Nc2ccc(C(C)C)cc2)ccc1O	1%	?	-43%	0%
O=C(Cc1ccc(Cl)c(Cl)c1)Nc1ccc(S(=O)(=O)Nc2cncnc2)cc1	/	/	/	17%
Cc1nc2cc(-c3ccccc3)nn2c(C)c1CCC(=O)N1CCN(c2ccccc2)CC1	-10%	2.5µM*	-67%	11%
CN(C)c1ccc(C(=C2C=CC(=[N+](C)C)C=C2)c2ccc(N(C)C)cc2)cc1	-10%[53.3 µM]	?	-79%	20µM*
Cc1ccc(C(=O)Nc2ccc(Oc3cc4cnn(C)c4cc3-c3cn[nH]c3)c(F)c2)c(=O)n1-c1ccc(F)cc1	-2%	/	/	3%
Cc1cc(OI)c(C(C)C)cc1-c1cc(C(C)C)c(OI)cc1C	-14%[53.3 µM]	11%	-4%	18µM*
CC(C)(C)c1ccc(NC(=O)N2CCN(c3ncccc3Cl)CC2)cc1	-10%	/	/	6%[57.5 µM]
CC(=O)Nc1ccc(C(=O)NC(C)(C)C)cc1	13%	/	/	5%
Cc1nc2cc(-c3ccc(Cl)cc3)nn2c(C)c1CCC(=O)N1CCN(c2ccccc2)CC1	-13%	1µM*	-75%	-9%
COc1ccc(-c2noc(-c3cccnc3NCc3ccco3)n2)cc1	-29%	70%	11µM*	-2%
Fc1ccc(-c2noc3ncnc(NCC4CCN(Cc5ccc(Cl)cc5)CC4)c23)cc1	-24%	-28%	-31%	-21%
O=C(c1ccc(Cl)cc1)N1CCN(c2ccnc3cc(Cl)ccc23)CC1	-10%	/	/	8%[57.5 µM]
CN1CCN(CCCNc2ncc(Cl)c(-c3cc4c(C(=O)NC5CC5)cccc4s3)n2)CC1	0%	/	/	79µM*
Cc1ccc(C)c(N2CCN(S(=O)(=O)c3cc(C(=O)Nc4ccc(Oc5ccccc5)cc4)ccc3F)CC2)c1	2%	2µM*	-41%	6%
O=C(Nc1ccc(N2CCC(N3CCCCC3)CC2)c(C(=O)O)c1)c1ccccc1	-4%	-7%	18%	50µM*
CCOC(=O)c1ccc(NC(=O)Cn2nc3c4ccccc4n(Cc4cccc(F)c4)cc-3c2=O)cc1	-14%	-3%	-8%	79µM*
CC1=C(C(=O)n2ccc3ccccc32)C(c2ccccc2Br)N=C(Nc2nc3ccccc3o2)N1 (configuration not stated)	/	/	/	38%
SMILES	FH mod	HTT prom inh	HTT-AS act	NTMT1 inh
CC(C)C(NC(=O)c1ccc2ccccc2n1)C(=O)NC(CC(=O)O)C(=O)COc1c(F)cccc1F (configuration not stated)	0%	/	/	?
Cn1nnnc1Sc1ncnc2scc(-c3ccc4c(c3)OCO4)c12	/	/	/	89µM*
CCOc1ccccc1NC(=O)c1c(NCc2ccc(C)o2)sc2c1CCCCC2	-15%	-6%	-12%	25µM*
CC/C=C\CC1C(CC(=O)O)CCC1OC1OC(CO)C(O)C(O)C1O (configuration not stated)	-1%[53.3 µM]	/	/	3%[29.8 µM]
COc1ccc(C2CC(=O)N(Cc3ccc(F)cc3)c3ccccc3S2)cc1OC (configuration not stated)	?	-8%	-15%	9%
O=C(O)c1ccc(-c2noc(-c3ccccc3F)n2)cc1	/	/	/	22µM*
C[C@]12CCC3[C@@H](CC[C@H]4NC(=O)C=C[C@]34C)[C@@H]1CC[C@@H]2C(=O)Nc1cc(C(F)(F)F)ccc1C(F)(F)F (some centres not stated)	/	/	/	15%
Cc1ccc(OCCn2c(CCNC(=O)Cc3cccc(F)c3)nc3ccccc32)cc1	/	/	/	6%
CCCCCCCC(=O)[O-].CCCCCCCC(=O)[O-].[Zn+2]	-25%[53.3 µM]	6%	-1%	20µM*
O=C(Nc1cccc(Nc2cc(Nc3cccc(C(F)(F)F)c3)ncn2)c1)C1CC1	?	/	/	10µM*
Oc1cc(O)cc(/C=C/c2ccc(O)c(O)c2)c1	3.5µM*!	/	/	35µM*
CC(=O)c1[nH]c(C)c(C(=O)NCc2ccc(Cl)cc2)c1C	6%	16µM*	-50%	0%
CC1(O)CCCC2(C)C1CCC13CC(CO)C(CCC12)C3 (configuration not stated)	0%	/	/	-13%[57.5 µM]
Cc1ccc(-n2[nH]c(C)c(N=Nc3cccc(-c4cccc(C(=O)O)c4)c3O)c2=O)cc1C	?	1%	-33%	35µM*!
C/C=C(\C)C(=O)OCC1OC(OC2OC(CO)C(O)C(O)C2O)C(O)C(O)C1O (configuration not stated)	-2%[53.3 µM]	/	/	-8%[29.8 µM]
CCCCN=C(N)N=C(N)N	i	-4%	2%	/
CCOc1ccc(/C=C(\C#N)C(=O)Nc2sc3c(c2C(=O)OC)C(C(=O)OC)CC3)cc1OC (configuration not stated)	4%	-17%	-20%	10µM*
Cc1ccc2onc(CNC(=O)N3CCN(c4cccc(C(F)(F)F)c4)CC3)c2c1	-1%	?	-19%	16%
CCOC(=O)N1CCc2c(sc(NCc3cccs3)c2C(=O)Nc2ccc(OC)cc2OC)C1	-33%	7.9µM*	-91%	11%
COc1cc2c(NC3CCN(C(C)C)CC3)nc(N3CCC(F)(F)CC3)nc2cc1OCCCN1CCCC1	-1%	/	/	-24%[57.5 µM]
Nc1ncc(S(=O)(=O)N2CCOCC2)s1	/	/	/	6%[57.5 µM]
O=C1Cc2cc(S(=O)(=O)N3CCN(c4ccc(F)cc4)CC3)ccc2N1	/	/	/	-5%[228 µM]
COc1cccc(NC(=O)CSc2nnc(-c3cccc(OC)c3)o2)c1	-20%	60%	14µM*	6%
Cc1ccc(NS(=O)(=O)c2ccc3c(c2)C2C=CCC2C(c2ccc(C(=O)O)cc2)N3)cc1C (configuration not stated)	/	/	/	25µM*
COc1ccc(CCNC(=O)c2ccc(Cn3c(=O)c4ccccc4n(Cc4cccc(Cl)c4)c3=O)cc2)cc1OC	-13%	?	-32%	11%
